96 compounds from PubChem BioAssay AID1626 (SRMLSC, 2009) can be followed below.

Hit rate of the full screen: of about 220,000 compounds, about 2,000 (0.91%) were called active. Not shown: some 2% with an inconclusive outcome. Only a sample is shown. Results with a measured potency or affinity are listed apart. Values without a mark were called inactive. Rule as the data show it: inconclusive = inhibition above about 80% without an active follow-up result; inactive = below that; test concentration not stated here.

This experiment can be described thus: M. tuberculosis H37Rv growth inhibitors, H37Rv strain (AID 1626).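 Also: bacteria incubated seven days before Alamar blue readout; 0% = bacteria only wells and 100% = bacteria with antibiotic wells.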 The conditions noted are these: active compounds read high, concentration not given here.
On to `Cc1cc(C)n2c(Br)c(CN3CC4CC(C3)c3cccc(=O)n3C4)nc2n1` (stereo unspecified), for which the inhibition is 9.25%.
Under `Brc1ccccc1-c1cnco1` stands -1.43%.
Regarding `Cc1cccc(OCC(=O)N2CCN(C(=O)c3ccco3)CC2)c1`, the inhibition was -15.9%.
On to `COc1ccc(-n2c(C)nc3c(cnn3-c3ccc(C)c(C)c3)c2=O)cc1`, for which the inhibition was 17.5%.
Under `O=c1cc(CSc2n[nH]c(-c3ccncc3)n2)nc2sccn12` stands 1.39%.
Consider `OCCN1CCN(Cc2cc(Cl)c3cccnc3c2O)CC1`, for which the inhibition was -5.12%.
`CCN(CC)C(=O)Oc1c(Cl)cc(Cl)c2cccnc12`: the inhibition is 4.99%.
Under `Oc1ccc(CN2CCc3ccccc3C2)c2cccnc12` stands 1.81%.
As to `CN(C)C(=O)Oc1c(Cl)cc(Cl)c2cccnc12`, the inhibition was 1.37%.
To `CCOC(=O)CN1C(=O)S/C(=C/c2cc(C)n(C)c2C)C1=O` belongs 8.52%; to `CC(NCCN(C)C)C(=O)C12CC3CC(CC(C3)C1)C2` (stereo unspecified), 6.21%; to `Cc1ccc(NCCC#N)cc1C`, -1.15%.
Consider `CCn1c(SCC(=O)NCc2ccccc2)nnc1-c1ccccc1O`, for which the inhibition is -6.19%.
Regarding `CCOc1cc(/C=N/NC(=O)CSc2nncn2C)ccc1OCc1ccccc1`, the inhibition is -1.69%.
To `CCOC(=O)c1[nH]ncc1CN1CCC(Cc2cccc(OC)c2)(C(=O)OCC)CC1` belongs -9.77%; to `O=C(OCC(=O)N1CCCc2ccccc21)c1cncc(Br)c1`, -11.1%; to `Cn1c(O)c(C(c2ccncc2)c2c(O)n(C)c(=S)n(C)c2=O)c(=O)n(C)c1=S`, -3.3%.
`OCc1cn(-c2ccccc2)nc1-c1ccc(-c2nn(-c3ccccc3)cc2CO)cc1`: the inhibition is -1.67%.
To `COc1ccc(-c2nn(-c3ccccc3)cc2CO)cc1` belongs 5.02%.
Regarding `O=C(O)Cc1cn(-c2ccccc2)nc1-c1ccccc1`, the inhibition was 3.9%.
To `Cc1ccc(-c2nn(-c3ccccc3)cc2CSC(=N)N)cc1` belongs 50.3%; to `Cc1cc(C)c(NC(N)=S)c(C)c1`, 5.56%; to `O=C(Nc1ccc2c(c1)Cc1ccccc1-2)c1cc2ccccc2o1`, 34.9%.
Under `CCOC(=O)/C(C(C)=O)=C1/OC(=O)c2ccccc21` stands 2.35%; under `COc1ccc(N2CCN(S(=O)(=O)c3ccc(OC)cc3)CC2)cc1`, 6.85%; under `O=C(Nc1ccc(F)cc1F)C1(c2cccs2)CCOCC1`, 4.02%.
Turning to `CCc1ccc(CCC(=O)Nc2ccc(C)cc2C)o1`, the inhibition was 12.7%.
Take `CCc1ccc(CCC(=O)Nc2ccc(S(N)(=O)=O)cc2)o1`: the inhibition was 1.79%.
Under `CCc1ccc(CCC(=O)Nc2ccc(C(C)=O)cc2)o1` stands 7.37%; under `COC(=O)CCC(=O)Nc1ccc(OC)cc1`, 1.4%.
As for `CCOC(=O)c1c(NC(=O)CCc2ccc(CC)o2)sc(C)c1C`, the inhibition was -6.75%.
Regarding `Cc1ccc(NC(=O)CCSCCC(=O)Nc2ccc(C)c(C)c2)cc1C`, the inhibition was 7.02%.
Under `Cc1cc(C)nc(NS(=O)(=O)c2ccc(NC(=O)CCC3COc4ccccc4O3)cc2)n1` (stereo unspecified) stands 0.51%; under `O=C(CCC1COc2ccccc2O1)Nc1cccnc1` (stereo unspecified), -8.19%.
To `O=[N+]([O-])c1ccc(C2CCCC/C2=N/OCc2ccccc2F)c([N+](=O)[O-])c1` (stereo unspecified) belongs 0.93%.
To `CC1CC(=O)c2cnc(Nc3cccc(C(F)(F)F)c3)nc2C1` (stereo unspecified) belongs 2.97%; to `O=C(Cn1nc(-c2ccccc2)c2ccccc2c1=O)NCC1CCCO1` (stereo unspecified), 8.76%; to `Cc1ccc(-n2c(C)cc3c2CCCC3=O)cc1`, -0.32%.
For `COC(=O)c1ccc(C(C(=O)NC2CCCCC2)N(C(=O)Cc2cccs2)C2CC2)cc1` (stereo unspecified), the inhibition is -2.62%.
To `COc1ccc(CCNC(=O)C2CCN(c3ccc(N4CCOCC4)nn3)CC2)c(OC)c1` belongs 6.05%; to `c1cnc2nc(-c3ccc4c(c3)OCO4)cn2c1`, -8.76%; to `COc1ccc(-c2nc3ncccn3c2Br)cc1`, -1.31%.
To `CC(NC(=O)COC(=O)Cc1ccsc1)c1ccccc1` (stereo unspecified) belongs -0.56%.
To `O=C(NCc1ccccc1)N(Cc1cc2cc3c(cc2[nH]c1=O)OCCO3)CC1CCCO1` (stereo unspecified) belongs -1.33%; to `CC1CCN(Cc2c(C#N)c3ccccc3n2C)CC1`, -4.52%.
Consider `Cc1nc(Nc2c(Cl)cccc2Cl)sc1C(=O)Nc1ccccc1`, for which the inhibition was 10.3%.
Under `Cc1nc(Nc2ccccc2)sc1C(=O)Nc1ccccc1` stands 21.1%.
Consider `O=C(OCC(=O)c1ccc[nH]1)c1ccc(S(=O)(=O)N2CCCCC2)cc1`, for which the inhibition is -10.2%.
On to `S=c1[nH]nc(COc2ccccc2)n1/N=C/C=C/c1ccccc1`, for which the inhibition is 12.1%.
On to `CCN(CC)C(=O)N1CCN(S(=O)(=O)c2ccc(C)cc2)CC1`, for which the inhibition was -9.01%.
To `O=C(COc1ccccc1)Nn1c(-c2ccccc2)nc2ccccc2c1=O` belongs -3.31%; to `O=C(N/N=C/c1ccncc1)c1ccc(NS(=O)(=O)c2cccs2)cc1`, -0.88%; to `c1ccc(N2CCN(c3cnc4ccccc4n3)CC2)cc1`, 5.67%.
As to `COc1ccc(N2CCN(c3cnc4ccccc4n3)CC2)cc1`, the inhibition is -9.34%.
Turning to `CC(C)C(NS(=O)(=O)c1cccc2nsnc12)C(=O)NCCC1=CCCCC1` (stereo unspecified), the inhibition is -3.27%.
To `Cc1cc(O)c(C(C[N+](=O)[O-])c2ccc(Cl)cc2)c(=O)o1` (stereo unspecified) belongs 6.11%.
To `Cc1[nH]c2ccccc2c1C(C[N+](=O)[O-])c1cccc(O)c1` (stereo unspecified) belongs 6.89%; to `Cc1[nH]n(-c2ccccc2)c(=O)c1C(C[N+](=O)[O-])c1ccccc1Cl` (stereo unspecified), 3.54%.
Under `Cc1cc(O)c(C(C[N+](=O)[O-])c2ccc(Cl)cc2Cl)c(=O)o1` (stereo unspecified) stands 2.19%; under `O=c1[nH][nH]c(-c2ccccc2O)c1C(C[N+](=O)[O-])c1ccccc1` (stereo unspecified), 6.94%; under `Cc1ccc(C(C[N+](=O)[O-])c2c(-c3ccccc3O)[nH][nH]c2=O)cc1` (stereo unspecified), 4.79%.
As to `O=C(Nc1ccccc1)c1ccc(NCc2cccnc2)c(S(=O)(=O)N2CCOCC2)c1`, the inhibition is 1.54%.
Under `COc1cc(-c2nc3n(n2)C(c2ccncc2)C(C(N)=O)=C(C)N3)cc(OC)c1OC` (stereo unspecified) stands -5.67%; under `COc1cccc(C2=CC(c3cccc(OC)c3OC)n3nnnc3N2)c1` (stereo unspecified), -6.61%; under `O=C(COC(=O)c1cc(S(=O)(=O)N2CCCC2)ccc1O)Nc1ccc(S(=O)(=O)N2CCOCC2)cc1`, 1.29%.
`CN1CCC(N(C)C(=O)c2cc(=O)c3ccccc3o2)CC1`: the inhibition was 18.1%.
Under `Cc1sc2nc(CSc3ccccc3)nc(N3CCN(C)CC3)c2c1C` stands 0.24%.
Take `CCOC(=O)c1sc2nc(CSc3ccccc3)nc(NCCN(C)C)c2c1C`: the inhibition was -5.4%.
For the compound `CC(C)CNC(=O)c1c(N)n(/N=C/c2ccccn2)c2nc3ccccc3nc12`, the inhibition was -5.94%.
To `CCC(C)NC(=O)c1c(N)n(/N=C/c2cccnc2)c2nc3ccccc3nc12` (stereo unspecified) belongs 7.17%; to `Cc1ccc(CSCc2ccc(C(=O)NCC3CCCO3)o2)cc1` (stereo unspecified), 6.03%; to `CCOC(=O)c1ccc(NC(=S)N2CCN(c3ccc(N4CCOCC4)nn3)CC2)cc1`, 4.49%.
For `CC(C)C(NC(=O)c1ccccc1)C(=O)NC1=NCCS1` (stereo unspecified), the inhibition was -2.59%.
To `CCc1nnc(NC(=O)c2cc(-c3ccccc3)nn2-c2ccccc2)s1` belongs 19.3%.
For the compound `O=C(Nc1nc2ccccc2s1)c1cc(-c2ccccc2)nn1-c1ccccc1`, the inhibition was -3.23%.
To `CC(OC(=O)CCC(=O)c1cccs1)C(=O)Nc1ccc(Cl)cn1` (stereo unspecified) belongs 2.41%; to `OC1CCN(c2cc(-c3ccccc3)nc3cc(-c4ccc(F)cc4)nn23)CC1`, 5.18%.
Turning to `Fc1ccc(-c2cc3nc(-c4ccccc4)cc(N4CCOCC4)n3n2)cc1`, the inhibition was 1.89%.
In the case of `O=C(O)C(Oc1ccc2c3c(c(=O)oc2c1)CCC3)c1ccccc1` (stereo unspecified), the inhibition is -10.3%.
Turning to `Cc1nnc(SCC(=O)Nc2ncc(S(=O)(=O)c3ccc([N+](=O)[O-])cc3)s2)s1`, the inhibition was -0.12%.
To `Cc1ccc(Nc2nnc(SCC(=O)Nc3ncc(S(=O)(=O)c4ccc([N+](=O)[O-])cc4)s3)s2)cc1` belongs 0%; to `COc1ccc(OCC(O)CNC(=O)Nc2cc(C)cc(C)c2)cc1` (stereo unspecified), -16.7%.
Take `CCOC(=O)C(Cc1ccccc1)C(=O)Nc1ccccc1C` (stereo unspecified): the inhibition was -5.73%.
Turning to `CCOC(=O)C(Cc1ccccc1)C(=O)Nc1ccc(NC(=O)C(Cc2ccccc2)C(=O)OCC)cc1` (stereo unspecified), the inhibition was 3.39%.
As to `COC(=O)c1cn(NC(=O)Cc2cccc(OC)c2)c(=O)c2ccccc12`, the inhibition was 3.66%.
To `CC1CCN(S(=O)(=O)N2CCC(C(=O)NCc3cccs3)CC2)CC1` belongs -4.64%.
In the case of `Cc1cc(C(=O)COc2ncnc3sccc23)c(C)n1C`, the inhibition was -3.73%.
As to `Cc1noc(-c2ccccc2OC(=O)c2ccccc2)n1`, the inhibition was 1.9%.
To `COC(=O)c1ncccc1SC` belongs -0.23%; to `COC(=O)c1cc(Sc2c(Cl)cccc2Cl)ccn1`, 34%.
Take `S=C(NCc1ccco1)Nc1ccc(Br)cc1Cl`: the inhibition was 4.87%.
To `O=c1cc(-c2ccccc2)c2ccccc2[nH]1` belongs -8.75%; to `O=C(c1c[nH]cc1-c1ccccc1)c1cccc2ccccc12`, -3.22%.
Turning to `COc1ccc(C(CC(=O)Nc2ccccc2OC)n2cccc2)cc1` (stereo unspecified), the inhibition is 3.19%.
Under `CCOC(=O)N1CCN(C(=O)CN(c2ccc(OC)cc2)S(C)(=O)=O)CC1` stands -8.65%; under `CCn1c(=O)c(C(=O)NC(C)C)c(O)c2ccccc21`, 0.51%.
